# Results as given in the supplement of paper PMC10121225.
# Structures can show the parent of a compound that is named as a salt.
# Tested on: hN + hpA co-culture (H1 iNGN2 human neurons + human primary astrocytes)
# Experiment: presynaptic density (SYNAPSIN1 puncta per MAP2 neurite area), Z-score vs DMSO controls; higher = more presynaptic puncta (synapse-promoting)
# Settings: 3 µM; 72 h
# 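Further: immunostained co-cultures imaged by high-content microscopy, Z-score per plate against mean and SD of 0.1% DMSO wells, compounds added on differentiation day 18, analysed day 21.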
row,Compound,presynaptic density (Z-score)
1,O=C(O)CNC(=O)c1c(O)c2ccccc2n(Cc2ccccc2)c1=O,0.0398
2,CCc1c(C(=O)C(N)=O)c2c(OCC(=O)O)cccc2n1Cc1ccccc1,0.584
3,CN1CCCCC1Cn1cc(C(=O)c2cc([N+](=O)[O-])ccc2I)c2ccccc21 (centres undefined),-0.667
4,N[C@@H]1C[C@H]1c1ccccc1 [Tranylcypromine (2-PCPA) HCl],0.259
5,C=C1C[C@@H]2[C@H](CC[C@]3(C)C(=O)CC[C@@H]23)[C@@]2(C)C=CC(=O)C=C12 [Exemestane],0.646
6,C[C@@]12N[C@@H](Cc3ccccc31)c1ccccc12 [(-)-MK 801 maleate],-0.122
7,C[C@@H]1O[C@@H](O[C@H]2C[C@@H](O)[C@]3(CO)[C@H]4[C@H](O)C[C@]5(C)[C@@H](C6=CC(=O)OC6)CC[C@]5(O)[C@@H]4CC[C@]3(O)C2)[C@H](O)[C@H](O)[C@H]1O [Ouabain],-1.54
8,O=C1CC[C@@]2(O)[C@H]3Cc4ccc(O)c5c4[C@@]2(CCN3CC2CC2)[C@H]1O5 [Naltrexone HCl],1.84
9,Cc1sc2c(c1C)C(c1ccc(Cl)cc1)=N[C@@H](CC(=O)OC(C)(C)C)c1nnc(C)n1-2,2.8
10,Cn1cc(C2=C(c3cn(C4CCN(Cc5ccccn5)CC4)c4ccccc34)C(=O)NC2=O)c2ccccc21 [Enzastaurin],0.0046
11,CCOC(=O)c1cncn1[C@H](C)c1ccccc1 [Etomidate],0.377
12,COc1ccc(C(=O)N2CCCC2=O)cc1 [Aniracetam],0.286
13,Cc1cc(SCc2sc(-c3ccc(C(F)(F)F)c(F)c3)nc2C)ccc1OCC(=O)O,0.227
14,CCC(COC(=O)c1cc(OC)c(OC)c(OC)c1)(c1ccccc1)N(C)C (centres undefined),0.31
15,CC[C@@H]1/C=C/C=C/C[C@H](C)[C@H](O)[C@](C)(O)C(=O)[C@H](C)[C@@H](O)[C@H](C)C(=O)[C@H](C)[C@@H](O)[C@H](C)/C=C/C(=O)O[C@H]2[C@@H](C)[C@@H](CC1)O[C@@]1(CC[C@@H](C)[C@@H](C[C@H](C)O)O1)[C@@H]2C [Oligomycin A],-1.28
16,Cc1cc2c(C(C)C)c(O)c(O)c(C=O)c2c(O)c1-c1c(C)cc2c(C(C)C)c(O)c(O)c(C=O)c2c1O,-4.31
17,CCN(CC)C(=O)c1ccc(C2=CC3(CCNCC3)Oc3cccc(O)c32)cc1,-0.78
18,O=C(O[C@H]1C[C@H]2CC[C@@H](C1)[N+]21CCCC1)C(O)(c1ccccc1)c1ccccc1 [Trospium chloride],-0.748
19,"CN1CCc2cc3c(cc2C1C1OC(=O)c2c1ccc1c2OCO1)OCO3 (single isomer, unassigned; (+)) [(+)-Bicuculline]",-0.322
20,CC(=O)O[C@H]1C[C@@H]2CC[C@@H]3[C@H](CC[C@@]4(C)[C@H]3C[C@H]([N+]3(C)CCCCC3)[C@@H]4OC(C)=O)[C@@]2(C)C[C@@H]1[N+]1(C)CCCCC1 [Pancuronium dibromide],-0.361
21,O=c1[nH]c2ccc(Cl)cc2c(N[C@@H]2CN3CCC2CC3)c1-c1nc2ccccc2[nH]1,-2.58
22,"O=[N+]([O-])C=Cc1ccc2c(c1)OCO2 [MNS (3,4-Methylenedioxy-Œ≤-nitrostyrene]",-0.543
23,CCCN1CCO[C@@H]2c3cc(O)ccc3OC[C@H]21,0.0588
24,C[C@](O)(COc1ccc(C#N)cc1)C(=O)Nc1ccc(C#N)c(C(F)(F)F)c1,-0.892
